# Reference: PubChem BioAssay (NCATS)
# Results filed as inconclusive are left out. Unmarked numbers belong to inactive results. Active and inactive are the calls of the source. Calls follow the shape of the full dose curve.
# Experiment: Primary qHTS for inhibitors of SARS-S pseudo-typed particle cell entry (AID 1479145); also: nearly all actives have a fitted effect of over 45% in size
# Conditions: SARS-S pseudotyped particle cell entry, luciferase reporter; series mostly up to 57.1 µM; activity change, negative = inhibition: at the top concentration
# % is scaled to controls: 0 for no effect and ±100 for the full control effect.
Structure (SMILES),"activity change, negative = inhibition",outcome
C/C=C/c1ccc(OC)cc1,2.98%,–
CCOC(=O)c1ccc(C#Cc2ccc3c(c2)C(C)(C)CCS3)nc1,–,inactive
C#C[C@]1(O)CC[C@H]2[C@@H]3CCc4cc(OC)ccc4[C@H]3CC[C@@]21C,-18.3%,–
C/C(=C(\CCOP(=O)(O)O)SC(=O)c1ccccc1)N(C=O)Cc1cnc(C)nc1N,–,inactive [at 5.34 µM]
OCC(CO)N[C@H]1C[C@](O)(CO)[C@@H](O)[C@H](O)[C@H]1O,–,inactive
CCCc1nc(C)c2c(=O)[nH]c(-c3cc(S(=O)(=O)N4CCN(CC)CC4)ccc3OCC)nn12,–,inactive
CC(=O)O[C@H]1C[C@@H]2CC[C@@H]3[C@H](CC[C@@]4(C)[C@H]3C[C@H]([N+]3(C)CCCCC3)[C@@H]4OC(C)=O)[C@@]2(C)C[C@@H]1N1CCCCC1,-15.6%,–
CCCOc1ccc(C(=O)OCCN(CC)CC)cc1N,-17.2%,–
C[C@@H](O)[C@H](N)C(=O)O,–,inactive [at 26.4 µM]
CN(C)[C@@H]1C(=O)C(C(=O)NCN2CCCC2)=C(O)[C@@]2(O)C(=O)C3=C(O)c4c(O)cccc4[C@@](C)(O)C3C[C@@H]12 (some centres undefined),-30.7%,–
C[C@H](N)C(=O)N[C@@H](C)C(=O)NC1[C@H]2CN(c3nc4c(cc3F)c(=O)c(C(=O)O)cn4-c3ccc(F)cc3F)C[C@@H]12 (some centres undefined),-22.3%,–
CCOCC(O)COc1ccc(NC(=O)CC[S+](C)C)cc1 (centres undefined),-10.3%,–
C#C[C@]1(O)CC[C@H]2[C@@H]3[C@H](C)CC4=C(CCC(=O)C4)[C@H]3CC[C@@]21C,-21%,–
N[C@H](C(=O)O)[C@@H](O)c1ccc(O)c(O)c1,–,inactive
